The values that follow come from PubChem BioAssay (NCI).

The structures appear in SMILES notation. This is part of a sample that, as a whole, favours compounds with a hit. Of some 79,000 tested, about 15% had one in any assay. Values without a mark were called inactive. Active and inactive are the calls of the source. Cut-off read from the data, not from the text of the source: active = growth inhibition above about 70%; inactive = the rest.

A short description of the first assay: NCI Yeast Anticancer Drug Screen. Data for the sgs1 strain (AID 173).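 Note: 0% = growth of vehicle-only control cultures.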 The note with it: S. cerevisiae sgs1 mutant, at 1.2 µM, active compounds read high. Put shortly:
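Read-out: yeast growth inhibition relative to vehicle controls, following compound exposure of a strain with a defined DNA repair/cell cycle alteration.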
For `CSc1nnc(SC)nn1`, the growth inhibition was -2%.

Turning to `COc1cc(/C=C2\CCC/C(=C\c3ccc(O)c(OC)c3)C2=O)ccc1O`, the growth inhibition is -15%.

On to `CN(C)CCNC(=O)c1cccc2cc([N+](=O)[O-])ccc12`, for which the growth inhibition was 16%. Same read-out and setting: in the case of `CCC(C)(C)c1ccc(Oc2cccc(C(=O)O)c2)cc1` it was 6%; in that of `CCCCCCSc1ncnc2[nH]ncc12`, -3%; in that of `CC(=O)Nc1ccc(/C=C/[N+](=O)[O-])cc1`, -3%. For the compound `CCOC(=O)c1[nH]n(-c2ccccc2)c(=O)c1C=NC(=S)C(N)=S`, the growth inhibition was 21%. Take `CCCC(O)C1CC(C(C)C)CCC1C` (centres undefined): the growth inhibition is -2%. Same read-out and setting: the figure for `O=[n+]1c2ccccc2n([O-])c2cc(Br)ccc21` is 34%; for `CN(C)CCNC(=O)c1cccc2c1Oc1c(cccc1[N+](=O)[O-])O2` it is -10%; for `Nc1ncc(-c2ccc(Br)cc2)s1` it is 19%. Turning to `Cc1cc2cc3cc(C)c(N)cc3nc2cc1N`, the growth inhibition was -43%. For the compound `CC12C(=O)OC(=O)C(c3ccccc31)c1ccccc12`, the growth inhibition was -12%. In the case of `c1ccc2c(OCC3CO3)cccc2c1` (centres undefined), the growth inhibition is 15%. As for `CCOC(=N)c1ccc(O)c(OC)c1`, the growth inhibition is -3%. Same read-out and setting: the figure for `Nc1cc(N)c(N=Nc2cccc3c(S(=O)(=O)O)cccc23)cc1N=Nc1cc([N+](=O)[O-])ccc1O` is -7%; for `COC(=O)Oc1cc(Cl)c(Cl)cc1Cl` it is 0%; for `O=C(O)C1CC(c2ccccc2)=NN1c1ccccc1` (centres undefined) it is -29%. Consider `COc1cc([C@@H]2c3cc4c(cc3[C@@H](Nc3ccc(NC(=O)c5cc([N+](=O)[O-])cn5C)cc3)[C@H]3COC(=O)[C@H]23)OCO4)cc(OC)c1O`, for which the growth inhibition was -6%. On the same count and under the same terms, in the case of `O=C(O)c1ccccc1/C=N/N=C1c2ccccc2-c2ccccc21` it was 0%; in that of `O=C1CC(=O)c2ccccc21`, -1%; in that of `Nc1ncnc2c1ncn2C1OC(CO)CC1O` (centres undefined), -14%.

Still in this assay, the particulars now being: S. cerevisiae sgs1 mutant, at 3.7 µM, active compounds read high.
As to `CS(=O)(=O)SCc1ccc([N+](=O)[O-])cc1`, the growth inhibition is 39%.

As for `Cc1csc(=S)n1OC(=O)NC1CCCCC1`, the growth inhibition was 98% (active).

Take `CCOc1ccc(NC(=O)C2=C(C)NC(C)=C(C(=O)Nc3ccc(OCC)cc3)C2c2cccc([N+](=O)[O-])c2)cc1`: the growth inhibition is 0%. The same measure, in the same setting: in the case of `CC(C)(C)N=C(NO)c1ccccc1` it was 7%; in that of `CCCCC/C(=C(\C#N)C(=O)OCC)c1ccccc1`, 2%; in that of `O=C(NCCCl)Sc1ccc(Cl)cc1`, 13%. The same measure, in the same setting: the figure for `O=C1Nc2ccc(Br)cc2C1=Nc1ccc2c(c1)OCO2` is -21%. Same read-out and setting: in the case of `CCC(C)OC(=O)Nc1ccc(C)c(NC(=O)OC(C)CC)c1` (centres undefined) it was -5%. Consider `O=C(O)c1cc2ccc(Cl)cc2c(O)c1C1=CCCCC1`, for which the growth inhibition is 23%. Still for that read-out and setting: in the case of `CN(C)Cc1cc(N=Nc2ccc(Cl)cc2)ccc1OC(=O)c1ccccc1` it was 5%.

On to `CN1CCN(C(=O)/C=C/C(=O)c2ccccc2)CC1`, for which the growth inhibition is 15%. On the same count and under the same terms, the figure for `CCCC/C=C/C(C)(C(=O)OCC)C(=O)OCC` is -1%; for `Cc1nc(-c2cc3cc([N+](=O)[O-])ccc3oc2=O)cs1` it is 31%. As for `Cc1nc2ccccc2nc1NNc1ccccc1`, the growth inhibition is 1%. On to `CN(C)[C@@H]1C(=O)C(C(N)=O)=C(O)[C@@]2(O)C(=O)C3=C(O)c4c(O)cccc4C[C@H]3C[C@@H]12`, for which the growth inhibition is -9%. On the same count and under the same terms, in the case of `COc1ccc(NC(=O)CC2SC(=Nc3ccccc3C)NC2=O)c([N+](=O)[O-])c1` (centres undefined) it was 1%; in that of `COc1cc(O)c2c(c1O)C(=O)c1cc(C)ncc1C2=O`, 29%; in that of `CSc1nnc(SC)nn1`, 3%.

In the case of `COc1cc(/C=C2\CCC/C(=C\c3ccc(O)c(OC)c3)C2=O)ccc1O`, the growth inhibition is -10%. Same read-out and setting: in the case of `CN(C)CCNC(=O)c1cccc2cc([N+](=O)[O-])ccc12` it was 22%; in that of `CCC(C)(C)c1ccc(Oc2cccc(C(=O)O)c2)cc1`, 10%; in that of `CCCCCCSc1ncnc2[nH]ncc12`, -3%. For the compound `CC(=O)Nc1ccc(/C=C/[N+](=O)[O-])cc1`, the growth inhibition is 11%.

As to `CCOC(=O)c1[nH]n(-c2ccccc2)c(=O)c1C=NC(=S)C(N)=S`, the growth inhibition was 27%.

As for `CCCC(O)C1CC(C(C)C)CCC1C` (centres undefined), the growth inhibition was -1%. `O=[n+]1c2ccccc2n([O-])c2cc(Br)ccc21`: the growth inhibition is 39%.

As to `CN(C)CCNC(=O)c1cccc2c1Oc1c(cccc1[N+](=O)[O-])O2`, the growth inhibition was 2%.
